# “And” between values parts separate entries of the source, which are not always exact repeats. Identical values can stand only once. Compounds without any hit were thinned out: in the full panel of roughly 83,000, 20% have a hit.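 Testing used 96-well plates and a 48-hour single-concentration exposure. Example: -40 means 40% of the starting cells died.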 The source made the active and inactive calls.
# Test system: BT-549 breast
# Assay: NCI-60 one-dose screen, 48 h (100 = growth as untreated, 0 = no growth, -100 = all killed)
# Conditions: 4.75 µM
# Protocol: Growth inhibition of the BT-549 human tumor cell line is measured as a screen for anti-cancer activity. Cells are grown in 96 well plates and exposed to the test compound for 48 hours. Compounds are tested at a single concentration, which is 10^-5 M for most compounds. The reported endpoint is percent growth (GI% or GIPRCNT), where numbers from 0 - 100% represent growth inhibition, and numbers from -100% - 0 represent cell death. For example, a value of 40 represents 60% growth inhibition. A value of 0 means no net growth occurred over the course of the experiment. A value of -40 indicates 40% of cells at the beginning of the experiment died by the end of the experiment. A value of -100 means all cells are dead at the end of the experiment.
# NCI-60 Human Tumor Cell Lines Screen was performed using the standard one-dose NCI protocol, which is described in more detail at https://dtp.cancer.gov/discovery_development/nci-60/default.htm.
# Compounds with GIPRCNT values below 10 were considered active. Activity score was based on GIPRCNT using the following formula: […]
# Score is 0 for GIPRCNT values of 100 or above, 50 for GIPRCNT values of 0, and 100 for GIPRCNT values of -100.
row,SMILES,growth
1,CC(=O)OCC1OC([S-])C(OC(C)=O)C(OC(C)=O)C1OC(C)=O.[Au+].c1ccc(CN2[CH-]N(Cc3ccccc3)C(c3ccccc3)=C2c2ccccc2)cc1,7.95% (active)

# Same assay, conditions: 10 µM
row,SMILES,growth
1,CC(=O)OCC1OC([S-])C(OC(C)=O)C(OC(C)=O)C1OC(C)=O.[Au+].c1ccc(CN2[CH-]N(Cc3ccccc3)C(c3ccccc3)=C2c2ccccc2)cc1,12.6% (inactive)

# Same assay, conditions: 10 µM unless noted
row,SMILES,growth
1,ClC1OC(Cl)(Cl)C(Cl)(Cl)OC1(Cl)Cl (stereo not given),84.4% (inactive)
2,CC(=O)Cc1ccc2c(c1)OCO2,106% (inactive)
3,CCC(Br)(CC)C(=O)NC(N)=O,108% (inactive)
4,CCN1C(=O)NC(=O)C(C)(N2C(=O)c3c(F)c(F)c(F)c(F)c3C2=O)C1=O (stereo not given),35.9% (inactive)
5,S=P(SP(=S)(c1ccccc1)c1ccccc1)(c1ccccc1)c1ccccc1,109% (inactive)
6,CNC(=O)CCl,101% (inactive)
7,O=[N+]([O-])c1c(Cl)cc(Cl)c([N+](=O)[O-])c1Cl,114% (inactive)
8,CC[C@H](C)[C@H](NC(=O)[C@H]1CCCCN1C)C(=O)N(C)[C@H](C[C@@H](OC(C)=O)c1cccc(C(=O)N[C@@H](Cc2ccccc2)C[C@H](C)C(=O)OC)n1)C(C)C,-22.5% (active)
9,CC[C@H](C)[C@H](NC(=O)c1ncccn1)C(=O)N(C)[C@H](C[C@@H](OC(C)=O)c1nc(C(=O)N[C@@H](Cc2ccccc2)C[C@H](C)C(=O)OC)cs1)C(C)C,5.49% (active)
10,O=C(O)c1ccccc1N(CCO)CCCl,95.9% (inactive)
11,CC(=O)C(N)Cc1ccccc1 (stereo not given),96% (inactive)
12,C[N+]1(C)CCCC1c1cccnc1 (stereo not given),85.3% (inactive)
13,COC(=O)C1=CO[C@@H](C)[C@@H]2CN3CCc4c([nH]c5cc(OC)ccc45)[C@@H]3C[C@H]12,105% (inactive)
14,Oc1ccc(O)c(Cl)c1,66.3% (inactive) and 96.1% (inactive)
15,Cc1cc(C(C)(C)C)ccc1O,109% (inactive)
16,C[C@]12CCc3nc(-c4ccc(O)c(O)c4)sc3C1=CC[C@@H]1[C@@H]2CC[C@]2(C)C(=O)CC[C@@H]12,58.1% (inactive)
17,O=C1NC(=O)C(=Cc2ccccc2)C(=O)N1,106% (inactive) and 116% (inactive)
18,CN1C2CCC1[C@@H](COC(=O)c1ccccc1)[C@@H](O)C2 (stereo not given in full),143% (inactive)
19,CO[C@H]1[C@H](O[C@@H]2C[C@@H]3C/C=C/C(=O)O[C@@H](CO)C[C@H](O)[C@@H]4C[C@H](C)[C@H](C/C=C\C=C\[C@H](C)C[C@H](C2)O3)O4)O[C@@H](C)[C@H](O)[C@H]1O,53.9% (inactive)

row,SMILES,growth
1,COc1cc(/C=C\[N+](=O)[O-])ccc1OCc1ccccc1,37.2% (inactive)
2,COc1cc(C=C2C(=O)NC(=O)NC2=O)ccc1O,111% (inactive)
3,c1ccc2c(c1)O[As](O[As]1Oc3ccccc3O1)O2,17.6% (inactive)
4,CN1CCC2(CC1)C(C#N)C(=O)NC(=O)C2C#N (stereo not given),103% (inactive)
5,Cc1nnc([S-])o1.[Au+].c1ccc([PH+](c2ccccc2)c2ccccc2)cc1,34.1% (inactive)
6,Cc1cc[n+](CCc2ccccc2)cc1,104% (inactive) and 107% (inactive)
7,O=[N+]([O-])c1ccc(P(=O)(O)O)cc1,89.9% (inactive)
8,CCCC[C@H]1C(=O)O[C@H](C)[C@H](NC(=O)c2cccc(NC=O)c2O)C(=O)O[C@@H](C)[C@@H]1OC(=O)CC(C)C,140% (inactive)
9,C=C1C(=O)OC2CC3(C)OC3C3OC3C3=CC(OC3=O)C12 (stereo not given),98.2% (inactive)
10,CC[C@H](C)[C@H](NC(=O)[C@H]1CCCCN1C)C(=O)N(C)[C@H](C[C@@H](OC(C)=O)c1nc(C(=O)NC23C4C5C2C2C3C4C52C(=O)OC)cs1)C(C)C (stereo not given in full),-36% (active)
11,C#Cc1cccc(Nc2nc(Cl)nc3cc(NC(=O)CF)ccc23)c1,72.2% (inactive)
12,Cc1cc(N(CCCl)CCCl)ccc1/C=N\NC(=O)c1cccnc1,86% (inactive) and 78.8% (inactive)
13,O=c1[nH]c(=O)[nH]c(=O)[nH]1,145% (inactive)
14,CCOC(=O)C1C(C=C(C)C)C1(C)C (stereo not given),104% (inactive)
15,COc1ccc(N)cc1N,112% (inactive)
16,COc1ccc(N(CC(=O)NCCC[Te]c2ccccc2)C(=O)c2ccccc2)cc1,-36.2% (active)
17,CC(=O)c1cccc(S(=O)(=O)F)c1,88.8% (inactive)
18,C[C@]12CCc3sc(Nc4ccc(O)cc4)nc3C1=CC[C@@H]1[C@@H]2CC[C@]2(C)C(=O)CC[C@@H]12,45.6% (inactive)
19,C[C@]12CC[C@H]3[C@@H](C[C@@H]4SC(Nc5ccccc5)=N[C@@]45C/C(=N/O)CC[C@]35C)[C@@H]1CCC2=O,35.6% (inactive)

# — PubChem BioAssay (NCI)
